Test results published in PubChem BioAssay AID588519 (ICCB-Longwood Screening Facility, Harvard Medical School, 2011).
Hit rate of the full screen: of about 150,000 compounds, about 1,000 (0.67%) were called active. This is one part of a sample in which actives are shown more often than they occur. Cut-off read from the data, not from the text of the source: active = % elongation below about 90%; inactive = the rest, inconclusive results apart.

Target: Genome polyprotein (Poliovirus type 1 (strain Mahoney)) (UniProt P03300)
Assay: poliovirus RdRp elongation inhibitors, primary screen, biochemical, fluorescence polarization, total intensity (AID 588519); for z-score: compound at 16.7 µg/mL
Conditions: poliovirus polymerase elongation, stronger effect = lower value; for % elongation: compound at 16.7 µg/mL; for z-score: measured here: FP z-score
[1] = measured here: total intensity read-out

Sequence of Genome polyprotein (Poliovirus type 1 (strain Mahoney)) (P03300 1749-2209 limits assumed): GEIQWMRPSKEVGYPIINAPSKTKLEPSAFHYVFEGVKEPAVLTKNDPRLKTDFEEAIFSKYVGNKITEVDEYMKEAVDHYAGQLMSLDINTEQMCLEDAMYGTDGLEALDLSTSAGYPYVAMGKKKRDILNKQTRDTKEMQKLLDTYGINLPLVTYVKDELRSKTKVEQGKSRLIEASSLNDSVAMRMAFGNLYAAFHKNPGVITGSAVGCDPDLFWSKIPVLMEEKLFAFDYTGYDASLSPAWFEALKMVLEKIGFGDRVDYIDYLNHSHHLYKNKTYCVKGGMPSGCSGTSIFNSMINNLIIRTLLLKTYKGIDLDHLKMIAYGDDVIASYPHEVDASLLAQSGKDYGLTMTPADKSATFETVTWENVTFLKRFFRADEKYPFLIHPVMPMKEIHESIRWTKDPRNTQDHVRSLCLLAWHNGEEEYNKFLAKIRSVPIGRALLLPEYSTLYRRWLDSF

| SMILES | % elongation | z-score | % elongation [1] |
| --- | --- | --- | --- |
| CCOc1ccc(-c2ccc(NS(=O)(=O)c3ccccc3)cc2)nn1 | 102% (inactive) | 0.9 | 104% |
| CN1/C(=C/C(=S)C(C)(C)C)Sc2ccccc21 | 84% (active) | -1.7 | 83% |
| Cc1ccc2nc(C)cc(Nc3ccccc3)c2c1 | 101% (inactive) | -0.1 | 105% |
| CC(C)c1n[nH]c(=S)n1N | 62% (active) | -2.9 | 68% |
| Nc1ccc(N=C2C(=O)Nc3ccccc32)cc1 | 99% (inactive) | -0.4 | 100% |
| COc1ccc(O)c(C(=O)c2cnn(C(=O)c3ccc4c(=O)n5c(nc4c3)CCC5)c2)c1 | 104% (inactive) | 0.1 | 108% |
| O=C(CNc1ccccc1N1CCCCC1)N1CCc2ccccc21 | 102% (inactive) | 0.1 | 94% |
| CCCCC(=O)Nc1sc2c(c1C#N)CCCC2 | 92% (inactive) | -1.4 | 100% |
| O=C(Cc1ccccc1)Nc1sc2c(c1C(=O)Nc1ccc(Br)cc1)CCC2 | 102% (inactive) | -0.1 | 106% |
| Cc1nnc2ccc(-c3ccc(NS(=O)(=O)c4ccc5c(c4)OCCO5)cc3)nn12 | 99% (inactive) | -1.2 | 102% |
| COc1ccc(OC)c(C(=O)c2ccc(C(=O)O)cc2)c1 | 102% (inactive) | 0.4 | 100% |
| CC(C)n1c(-c2ccncc2)n[nH]c1=S | 102% (inactive) | 0.7 | 103% |
| CCOc1ccc2nc(NC(=O)c3ccccc3OC)sc2c1 | 99% (inactive) | -0.1 | 92% |
| CCOc1cc(C2C(C(=O)OC)=C(C)NC3=C2C(=O)c2ccccc23)ccc1O (centres undefined) | 112% (inactive) | 0.2 | 113% |
| Cn1c(=O)c(=O)n(C)c2cc(NC(=O)c3ccccc3Br)ccc21 | 109% (inactive) | 1.1 | 113% |
| CCOC(=O)C(C(=O)c1ccccc1)C1(O)C(=O)c2ccccc2C1=O (centres undefined) | 46% (active) | -6.9 | 56% |
| COc1ccc2c(c1)Cc1sc(NC(=O)c3ccccc3Br)nc1-2 | 59% (active) | -7.3 | 63% |
| O=C(CCC(=O)c1ccccc1)c1ccccc1 | 100% (inactive) | 0.1 | 102% |
| CC1CC(C)CN(C(=O)COC(=O)c2ccc(C#N)cc2)C1 (centres undefined) | 101% (inactive) | -0.2 | 102% |
| Cc1ccc(NC(=O)C2C3C=CC4(O3)C2C(=O)N(CCCN2CCOCC2)C4C(=O)NC2CCCC(C)C2C)cc1Cl (centres undefined) | 101% (inactive) | 0.1 | 103% |
| O=C(c1ccccc1)N1CCN(c2cccc(Cl)c2)CC1 | 100% (inactive) | -0.3 | 95% |
| CCOCCCNC(=O)c1c(NC(=O)Cc2coc3c(C)c(C)ccc23)sc2c1CCC2 | 116% (inactive) | 0.1 | 117% |

| SMILES | % elongation | z-score | % elongation [1] |
| --- | --- | --- | --- |
| CCC(=O)Nc1ccc(C(=O)n2nnc3ccccc32)cc1 | 104% (inactive) | 1 | 102% |
| C=CCN1CCN(C(c2ccc(C)cc2)c2nnnn2C2CCCC2)CC1 (centres undefined) | 103% (inactive) | 0.4 | 102% |
| COC(CNC(=O)c1ccc2c(c1)N(Cc1cc(C)ccc1C)C(=O)c1ccccc1S2=O)OC (centres undefined) | 99% (inactive) | -1.1 | 103% |
| O=C(CN1C(=O)c2ccccc2C1=O)NN1C(=O)CSC1=S | 97% (inactive) | -0.8 | 106% |
| CNC(=O)c1sc(NCc2ccccc2OC)nc1C | 80% (active) | -3.1 | 89% |
| COC(=O)CC(N)c1ccc(Cl)cc1 (centres undefined) | 103% (inactive) | 0.2 | 106% |
| CC(C)OC(=O)Nc1ccccc1 | 106% (inactive) | 0.8 | 110% |
| O=C(NN=c1c(=O)c2ccccc2c1=O)c1ccncc1 | 58% (active) | -12.6 | 54% |
| OC1CCN(C(=S)Nc2ccccc2)CC1 | 101% (inactive) | 0 | 100% |
| Cc1ccc(S(=O)(=O)c2no[n+]([O-])c2S(=O)(=O)c2ccc(C)cc2)cc1 | 79% (active) | -2.2 | 69% |
| CCSc1nnc(NC(=O)/C=C/c2ccc3c(c2)OCCO3)s1 | 85% (active) | -3.6 | 91% |
| O=c1c(Cl)c(NC2CC2)cnn1-c1ccccc1 | 102% (inactive) | 0.2 | 103% |
| CCn1c(=O)cc(O)c2ccccc21 | 115% (inactive) | 1.3 | 123% |
| COc1cc(/C=N/NS(=O)(=O)c2cc(C)ccc2C)cc(OC)c1O | 104% (inactive) | 0.3 | 124% |
| NC(=S)N1CCCCC1 | 99% (inactive) | -0.1 | 100% |
| O=C(CSc1nnc2ccccn12)c1ccccc1 | 101% (inactive) | 0.1 | 103% |
| COc1ccc(CN2CNc3c(c(C)nn3-c3ccccc3)C2)cc1 | 100% (inactive) | -1 | 106% |
| c1ccc2cc3cnccc3cc2c1 | 100% (inactive) | -0.3 | 102% |
| S=C(c1ccc(-c2ccc(Cl)cc2)o1)N1CCN(c2ccccc2)CC1 | 63% (active) | -4.2 | 70% |
| O=c1c(C=Nc2cc(Cl)ccc2O)c(O)n(C2CCCCC2)c(=O)n1C1CCCCC1 | 100% (inactive) | 0 | 100% |
| COc1ccc(S(=O)(=O)N2CCC(C(=O)N3CCCC3)CC2)cc1OC | 99% (inactive) | -0.6 | 100% |
